From PubChem BioAssay AID602405 (Broad Institute, 2012) come the findings set out here.

Screen size: about 360,000 compounds; about 350 (0.097%) were called active. Only a selection was taken, and actives are over-represented in it overall. Unmarked numbers belong to inactive results. Rule as the data show it: active = inhibition above about 16% (passing the limit was not always enough); inconclusive = no clear call, values can overlap the other calls; inactive = below that.

For orientation: inhibition means the change of the read-out against control, counted positive when it falls.

For the assay, the system named is UDP-N-acetylbacillosamine N-acetyltransferase PglD (Campylobacter jejuni). The experiment in a line: C. jejuni PglD acetyltransferase inhibitors, primary screen, biochemical, DTNB colorimetric, single point (AID 602405). As to conditions: purified PglD enzyme, DTNB colorimetric CoA detection; at 12.5 µM; active compounds read high.
With `COC(=O)[C@H]1[C@H](CO)[C@H]2Cn3c(cccc3=O)[C@H]2N1CC1CC1`, the inhibition was 3.33%. Next, `O=C(O)[C@H]1[C@H](CO)[C@H]2Cn3c(cccc3=O)[C@@H]1N2C(=O)c1ccccc1`: 3.27%. On to `C/C=C/c1ccc([C@H]2[C@H](CO)N3CCCCN(C(=O)Cc4ccncc4)C[C@@H]23)cc1`, for which the inhibition was 4.91%.

In the case of `O=C(Cc1ccncc1)N1CCCCN2[C@@H](CO)[C@H](c3ccc(-c4ccncc4)cc3)[C@@H]2C1`, the inhibition is 18.4% (active).

As to `c1ccc2sc(C3CCCNC3)nc2c1` (stereo not given), the inhibition was 3.32%. `COC(=O)[C@H]1[C@H](CO)[C@H]2Cn3c(ccc(-c4ccccc4F)c3=O)[C@@H]1N2C(=O)C1CCC1`: the inhibition is -2.57%. Then `C[C@H](CO)N1C[C@H](C)[C@H](CN(C)C(=O)Oc2ccc3ccccc3c2)OCc2cnnn2CCCC1=O`, with -0.0925%; and `COc1ccc(-c2ccc([C@H]3[C@H](CO)N4CCCCN(C(=O)Cc5ccncc5)C[C@@H]34)cc2)cc1`, with 2.61%. Take `c1ccc2sc(N3CCNCC3)nc2c1`: the inhibition is 53.7% (active).

Take `CC(=CCOc1ccc2ccc(=O)oc2c1)C1=CC(=O)C(C)(C)O1`: the inhibition was 2.27%.
